# Measurements from PMC5540273 (PLoS ONE, 2017).
# System: AURKC
# Details: concentration: 1 μM,replicates: in singlicate; n = 1
# 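Further: KINOMEscan kinase panel screen.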
row,SMILES,%Inh [%]
1,CS(=O)c1ccc(-c2coc3ccc(-c4n[nH]c(=O)o4)cc23)cc1 (centres unmarked),0
2,O=C(Nc1cccc(Oc2ccc3nccn3n2)c1)Nc1cccc(C(F)(F)F)c1,41
3,CCNCC(Cc1ccccc1)NC(=O)c1cc(Br)c(-c2ccnc3[nH]ccc23)s1.Cl.Cl (centres unmarked) [GSK1383280],86
4,COC(=O)Nc1nc2cc(Oc3ccc(NC(=O)Nc4cc(C(F)(F)F)ccc4Cl)cc3)ccc2[nH]1.Cl [GW697465],53
5,COc1cc2nccc(Nc3ccc(Oc4ccccc4)cc3)c2cc1OC.Cl [GI261656],0
6,Cc1ccc2c(-c3ccnc(Nc4ccc(C(F)(F)F)cc4)n3)cnn2n1 [GW819776],4
7,O=C(Nc1ccccc1)c1cccc(Oc2ccc3nccn3n2)c1,28
8,C[C@@H](Oc1cc(-n2cnc3cc(-c4ccncc4)ccc32)sc1C(N)=O)c1ccccc1Cl [GSK479719],100
9,CS(=O)(=O)Nc1ccc(-c2ccnc3[nH]ccc23)cc1 [GSK993273],76
10,NC(=O)c1ccc(-c2cc3ncnc(SCC(=O)O)c3s2)cc1,33
11,CN(c1ccc2c(c1)nc(NCc1ccc(F)cc1)n2C)c1ccnc(Nc2ccc(CS(C)(=O)=O)cc2)n1.Cl [GW813244],67
12,Cn1ccc2ncnc(Oc3ccc(NC(=O)Nc4cccc(C(F)(F)F)c4)c(F)c3)c21,65
13,CCOC(=O)N1CCC(n2cnc(-c3ccc(F)cc3)c2-c2ccnc(N)n2)CC1 [SB-219952],19
14,Cc1cccc2c(-c3ccncc3)c(-c3ccc(F)cc3)nn12.Cl [GW461487],0
15,N#Cc1cccc(C(=O)NC2CCN(c3ccnc(Nc4ccc(F)cc4)n3)C2)c1 (centres unmarked) [GSK1379708],33
16,Cc1n[nH]c2cc(Nc3ccnc(Nc4cccc(CN5CCOCC5)c4)n3)ccc12 [GW682569],93.5
17,Cn1cc(-c2cccc3c(N)c(C(N)=O)nnc23)cn1,53
18,Nc1nccc(-c2ccc3c(N)n[nH]c3c2)n1 [GSK1034945],51
19,C[C@@H]1CNc2c(sc3ccc4nc(-c5ccc(O)cc5)ccc4c23)C(=O)N1,0

row,SMILES,%Inh [%]
1,COc1cccc(C2=C(Nc3cccc(Cl)c3)C(=O)NC2=O)c1 [SB-341556],3
2,CCn1c(-c2nonc2N)nc2cncc(Br)c21 [SB-738004],0
3,COc1cc2c(Nc3ccc(NC(=O)c4ccccc4)cc3)ncnc2cc1OCCCN1CCOCC1 [GSK301329],70
4,O=C1NCCc2[nH]c(-c3ccncc3)cc21,11
5,Cc1ccc(Nc2ccnc(Nc3ccc4c(c3)CS(=O)(=O)C4)n2)cc1O.Cl [GW579362],97.9
6,O=C(Nc1n[nH]c2cc(-c3ccco3)ccc12)C1CC1 [SB-737447],34
7,CN(c1cccc(CNc2nc(Nc3ccc4c(c3)CC(=O)N4)ncc2C(F)(F)F)c1)S(C)(=O)=O,88
8,Cc1ccc(C(=O)Nc2ccc(Oc3ccc4nc(NC(=O)C5CC5)cn4c3)c(F)c2)c(=O)n1-c1ccccc1,48
9,COC(=O)c1cccc(NC(=O)NC2CCN(c3ccnc(NCc4ccc(F)cc4)n3)CC2)c1 [GSK1379860],13
10,Cl.c1ccc(Oc2ccc(Nc3ccnc4cc(-c5ccc(CN6CCNCC6)o5)ccc34)cc2)nc1 [GW567142],27
11,O=C(NCC1CC1)c1ccc(-c2cc(C(=O)NC3CC3)ccc2F)cc1 [GW810445],0
12,C[C@@H](Oc1cc(-n2cnc3cc(-c4cnn(C)c4)ccc32)sc1C(N)=O)c1ccccc1Cl [GSK580432],100
13,CC(C)c1nc(-c2cccc(NS(=O)(=O)c3ccccc3)c2)c(-c2ccnc(Nc3ccc4c(c3)CN(C)CC4)n2)s1 [GSK1649598],55
14,C[C@@H](Oc1cc(-n2cnc3ccc(-c4ccncc4)cc32)sc1C(N)=O)c1ccccc1Cl [GSK483724],50
15,CCn1c(-c2nonc2N)nc2cncc(CNC3CCNCC3)c21.Cl [SB-747651],0
16,CC(C)S(=O)(=O)N1CCN(Cc2ccc3c(c2)nc(NC(=O)c2ccsc2)n3C[C@H](O)c2ccccc2)CC1 [GW635815],37
17,COc1cc(Nc2nccc(N3CCC(NC(=O)c4cccc(C#N)c4)C3)n2)cc(OC)c1OC (centres unmarked) [GSK1379751],56
18,Cc1ccc(CC(=O)N2CCc3cc(-c4cn(C)c5ncnc(N)c45)ccc32)cc1 [GSK2634758],47

# System: AXL
# Details: concentration: 1 μM,replicates: in singlicate; n = 1
row,SMILES,%Inh [%]
1,CS(=O)c1ccc(-c2coc3ccc(-c4n[nH]c(=O)o4)cc23)cc1 (centres unmarked),3
2,O=C(Nc1cccc(Oc2ccc3nccn3n2)c1)Nc1cccc(C(F)(F)F)c1,35
3,CCNCC(Cc1ccccc1)NC(=O)c1cc(Br)c(-c2ccnc3[nH]ccc23)s1.Cl.Cl (centres unmarked) [GSK1383280],63
4,COC(=O)Nc1nc2cc(Oc3ccc(NC(=O)Nc4cc(C(F)(F)F)ccc4Cl)cc3)ccc2[nH]1.Cl [GW697465],98
5,COc1cc2nccc(Nc3ccc(Oc4ccccc4)cc3)c2cc1OC.Cl [GI261656],10
6,Cc1ccc2c(-c3ccnc(Nc4ccc(C(F)(F)F)cc4)n3)cnn2n1 [GW819776],0
7,O=C(Nc1ccccc1)c1cccc(Oc2ccc3nccn3n2)c1,0
8,C[C@@H](Oc1cc(-n2cnc3cc(-c4ccncc4)ccc32)sc1C(N)=O)c1ccccc1Cl [GSK479719],89
9,CS(=O)(=O)Nc1ccc(-c2ccnc3[nH]ccc23)cc1 [GSK993273],76
10,NC(=O)c1ccc(-c2cc3ncnc(SCC(=O)O)c3s2)cc1,0
11,CN(c1ccc2c(c1)nc(NCc1ccc(F)cc1)n2C)c1ccnc(Nc2ccc(CS(C)(=O)=O)cc2)n1.Cl [GW813244],68
12,Cn1ccc2ncnc(Oc3ccc(NC(=O)Nc4cccc(C(F)(F)F)c4)c(F)c3)c21,87
13,CCOC(=O)N1CCC(n2cnc(-c3ccc(F)cc3)c2-c2ccnc(N)n2)CC1 [SB-219952],19
14,Cc1cccc2c(-c3ccncc3)c(-c3ccc(F)cc3)nn12.Cl [GW461487],0
15,N#Cc1cccc(C(=O)NC2CCN(c3ccnc(Nc4ccc(F)cc4)n3)C2)c1 (centres unmarked) [GSK1379708],20
16,Cc1n[nH]c2cc(Nc3ccnc(Nc4cccc(CN5CCOCC5)c4)n3)ccc12 [GW682569],35
17,Cn1cc(-c2cccc3c(N)c(C(N)=O)nnc23)cn1,22
18,Nc1nccc(-c2ccc3c(N)n[nH]c3c2)n1 [GSK1034945],0
19,C[C@@H]1CNc2c(sc3ccc4nc(-c5ccc(O)cc5)ccc4c23)C(=O)N1,87

row,SMILES,%Inh [%]
1,COc1cccc(C2=C(Nc3cccc(Cl)c3)C(=O)NC2=O)c1 [SB-341556],12
2,CCn1c(-c2nonc2N)nc2cncc(Br)c21 [SB-738004],22
3,COc1cc2c(Nc3ccc(NC(=O)c4ccccc4)cc3)ncnc2cc1OCCCN1CCOCC1 [GSK301329],55
4,O=C1NCCc2[nH]c(-c3ccncc3)cc21,8
5,Cc1ccc(Nc2ccnc(Nc3ccc4c(c3)CS(=O)(=O)C4)n2)cc1O.Cl [GW579362],86
6,O=C(Nc1n[nH]c2cc(-c3ccco3)ccc12)C1CC1 [SB-737447],0
7,CN(c1cccc(CNc2nc(Nc3ccc4c(c3)CC(=O)N4)ncc2C(F)(F)F)c1)S(C)(=O)=O,64
8,Cc1ccc(C(=O)Nc2ccc(Oc3ccc4nc(NC(=O)C5CC5)cn4c3)c(F)c2)c(=O)n1-c1ccccc1,84
9,COC(=O)c1cccc(NC(=O)NC2CCN(c3ccnc(NCc4ccc(F)cc4)n3)CC2)c1 [GSK1379860],9
10,Cl.c1ccc(Oc2ccc(Nc3ccnc4cc(-c5ccc(CN6CCNCC6)o5)ccc34)cc2)nc1 [GW567142],0
11,O=C(NCC1CC1)c1ccc(-c2cc(C(=O)NC3CC3)ccc2F)cc1 [GW810445],10
12,C[C@@H](Oc1cc(-n2cnc3cc(-c4cnn(C)c4)ccc32)sc1C(N)=O)c1ccccc1Cl [GSK580432],97.4
13,CC(C)c1nc(-c2cccc(NS(=O)(=O)c3ccccc3)c2)c(-c2ccnc(Nc3ccc4c(c3)CN(C)CC4)n2)s1 [GSK1649598],68
14,C[C@@H](Oc1cc(-n2cnc3ccc(-c4ccncc4)cc32)sc1C(N)=O)c1ccccc1Cl [GSK483724],32
15,CCn1c(-c2nonc2N)nc2cncc(CNC3CCNCC3)c21.Cl [SB-747651],100
16,CC(C)S(=O)(=O)N1CCN(Cc2ccc3c(c2)nc(NC(=O)c2ccsc2)n3C[C@H](O)c2ccccc2)CC1 [GW635815],97.7
17,COc1cc(Nc2nccc(N3CCC(NC(=O)c4cccc(C#N)c4)C3)n2)cc(OC)c1OC (centres unmarked) [GSK1379751],22
18,Cc1ccc(CC(=O)N2CCc3cc(-c4cn(C)c5ncnc(N)c45)ccc32)cc1 [GSK2634758],98.8
